dFosB act-1: enhances mouse delta FosB homodimer DNA binding | purified delta FosB, TAMRA-CDK5 oligo fluorescence polarization; percent of positive-control signal above neutral wells | activation, % at 25 µM | 0.99% of 340,000 active | AID 493131;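 active means mean activation above about 17%, with every replicate also reaching it, limit read from the data, passing the limit was not always enough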
Target sequence (P13346 whole entry, looked up): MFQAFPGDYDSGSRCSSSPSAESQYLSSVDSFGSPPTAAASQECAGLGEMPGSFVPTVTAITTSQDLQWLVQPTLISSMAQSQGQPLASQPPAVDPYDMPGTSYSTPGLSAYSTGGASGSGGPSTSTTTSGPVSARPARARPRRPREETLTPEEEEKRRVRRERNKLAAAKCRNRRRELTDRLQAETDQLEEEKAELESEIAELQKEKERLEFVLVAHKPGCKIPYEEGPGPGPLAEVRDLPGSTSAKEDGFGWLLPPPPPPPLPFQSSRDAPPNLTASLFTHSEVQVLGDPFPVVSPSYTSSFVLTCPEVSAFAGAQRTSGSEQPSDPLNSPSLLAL
Yeast superoxide: caloric restriction mimetics inhibiting age-related superoxide in yeast. S. cerevisiae aged cells, superoxide DHE fluorescence; hits give low values. superoxide response (% of plate mean), % at 10 µM. 0.18% of 330,000 active;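 active means superoxide response under a set limit, about three screen SD below normal, cut at about 65% in these data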;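 further: yeast aged for seven days with compound at 30 °C before DHE staining; 100% = average MFI of all compound-treated wells on the plate with controls excluded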
GRIN3A LBD mod: NR3A (human) ligand-binding domain modulation; NR3A LBD differential scanning fluorimetry, Tm shift; 0% = protein alone, 100% = glycine-bound protein; AID 1259313; Tm shift relative to glycine control, % at 25 µM; 2.5% of 340,000 active;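 active means melting temperature shift of at least 10% of the positive control shift, at one fixed dose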
NALP1 yeast inh: blocks the NALP1 inflammasome reconstituted in yeast | S. cerevisiae NALP1/ASC/caspase-1 growth, X-gal OD620, 72 h | inhibition, % at 10 µM | 0.61% of 280,000 active | AID 2071; in the data active means inhibition mostly above about 24%, no sharp cut-off; inactive means mostly below about 32%
UBC13 polyUb: human UBC13 polyubiquitination inhibition | UBC13 polyubiquitin chain formation, TR-FRET | inhibition, % at 20 µM | 0.47% of 330,000 active | AID 485273; in the data active means inhibition above about 45%, passing the limit was not always enough
Target sequence (P61088 whole entry, looked up): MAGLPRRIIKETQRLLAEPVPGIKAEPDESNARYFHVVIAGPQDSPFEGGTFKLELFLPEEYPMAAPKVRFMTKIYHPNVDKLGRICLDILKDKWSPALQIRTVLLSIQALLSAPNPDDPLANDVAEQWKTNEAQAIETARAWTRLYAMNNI
dFosB act-2: delta FosB (mouse) homodimer activation; activation, % at 24.9 µM; shares compounds with dFosB act-1; AID 588690; purified delta FosB, TAMRA-CDK5 oligo fluorescence polarization; normalised: neutral wells 0, positive control 100; 2,400 tested, under 10 active;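 active means highest replicate activation at or above 34% and every replicate reaching that threshold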;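 further: higher polarization means more probe DNA bound by delta FosB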
The depositor's hits bear a star. Rows were chosen to be rich in hits. Some 4.3% of all compounds tested hit in one or more screens of this group.

For O=C(Nc1ccc(S(=O)(=O)Nc2ncccn2)cc1)C12CC3CC(CC(Cl)(C3)C1)C2 the results were dFosB act-1 -7, Yeast superoxide 92, GRIN3A LBD mod -10 and UBC13 polyUb -11.
Screening O=C(c1ccc(CNS(=O)(=O)c2ccc(Br)cc2)cc1)N1CCCCCC1 returned dFosB act-1 -5, Yeast superoxide 86, GRIN3A LBD mod 1, NALP1 yeast inh -8 and UBC13 polyUb -2.
O=C(COC(=O)c1cc[n+]([O-])cc1)Nc1ccc(Cl)cc1Cl was read as dFosB act-1 7, Yeast superoxide 108, GRIN3A LBD mod -2 and UBC13 polyUb 12.
For CN(C)CCN(C(=O)c1ccc(Br)s1)c1nc2cc3c(cc2s1)OCCO3 the results were dFosB act-1 19*, Yeast superoxide 111, GRIN3A LBD mod -1, NALP1 yeast inh -2, UBC13 polyUb 24 and dFosB act-2 2.
CCOc1ccc(NC(=O)Cn2nnc(-c3ccccc3NC(=O)C3CC3)n2)cc1 was read as dFosB act-1 60*, Yeast superoxide 98, GRIN3A LBD mod -5, NALP1 yeast inh 5, UBC13 polyUb 7 and dFosB act-2 1.
`c1ccc(-n2cc(CN3CCCC(CN4CCCC4)C3)c(-c3ccc4c(c3)OCO4)n2)cc1` (configuration not stated) gave dFosB act-1 27*, Yeast superoxide 89, GRIN3A LBD mod -2, NALP1 yeast inh 27, UBC13 polyUb 14 and dFosB act-2 -6.
`O=C(Cn1cc(C(=O)c2ccco2)c2ccccc21)NC1CCCC1` gave dFosB act-1 -3, Yeast superoxide 108, GRIN3A LBD mod 1, NALP1 yeast inh 22 and UBC13 polyUb 27.
`Cn1c2ccccc2c2cc(C(=O)OCC(=O)N3CC(=O)Nc4ccccc43)sc21` gave dFosB act-1 39*, Yeast superoxide 97, GRIN3A LBD mod -8, NALP1 yeast inh 9, UBC13 polyUb 6 and dFosB act-2 3.
For Nc1nonc1-n1nnc(C(=O)N/N=C/c2ccccc2Cl)c1-c1ccc2c(c1)OCO2 the results were dFosB act-1 25*, Yeast superoxide 102, GRIN3A LBD mod -6, NALP1 yeast inh 19, UBC13 polyUb -12 and dFosB act-2 0.
CC(C(=O)Nc1ccc2c(c1)OCCO2)c1ccc([N+](=O)[O-])cc1 (configuration not stated) was read as dFosB act-1 -3, Yeast superoxide 96, GRIN3A LBD mod 3, NALP1 yeast inh 2 and UBC13 polyUb 4.
For Cc1ccc(-c2nc(NC(=O)CSc3nnnn3-c3ccccc3)ns2)cc1 the results were dFosB act-1 38*, Yeast superoxide 103, GRIN3A LBD mod -33, NALP1 yeast inh 19, UBC13 polyUb 1 and dFosB act-2 2.
`CC(=O)c1c(C)[nH]c(C(=O)NCCc2c[nH]c3ccccc23)c1C` gave dFosB act-1 2, Yeast superoxide 87, GRIN3A LBD mod -18, NALP1 yeast inh 5 and UBC13 polyUb -1.
Screening COc1ccc(C(=O)Nc2ccccc2-c2nnn(CC(N)=O)n2)cc1 returned dFosB act-1 44*, GRIN3A LBD mod -1 and dFosB act-2 3.
Screening Cc1sc2nc(SCC(=O)Nc3ccccc3F)[nH]c(=O)c2c1C returned dFosB act-1 23*, Yeast superoxide 109, GRIN3A LBD mod 6, NALP1 yeast inh 17, UBC13 polyUb 0 and dFosB act-2 0.
Screening O=C(CNC(=O)c1ccc(Br)o1)Nc1cccc(-c2cnc3ccccc3n2)c1 returned dFosB act-1 19*, Yeast superoxide 81, GRIN3A LBD mod -5, NALP1 yeast inh 26, UBC13 polyUb -4 and dFosB act-2 6.
For Cc1ncc(C[n+]2ccc(C)c(C)c2)c(N)n1 the results were dFosB act-1 6, Yeast superoxide 94, GRIN3A LBD mod -2 and UBC13 polyUb -6.
ClCc1nc2ccccc2c2ccccc12 was read as dFosB act-1 -7, Yeast superoxide 98, GRIN3A LBD mod 1, NALP1 yeast inh 15 and UBC13 polyUb 0.
Screening CCCc1nn2c(N)c(/C=C3\C=Nc4ccccc43)c(=O)nc2s1 returned dFosB act-1 -5, Yeast superoxide 124, GRIN3A LBD mod 2, NALP1 yeast inh 17 and UBC13 polyUb -8.
Screening COc1ccccc1NS(=O)(=O)c1cccc(NC(=O)Nc2ccc(Cl)cc2)c1 returned dFosB act-1 26*, Yeast superoxide 71, GRIN3A LBD mod 18*, NALP1 yeast inh -1, UBC13 polyUb 0 and dFosB act-2 1.
For O=C(Nc1cc(S(=O)(=O)N2CCCCCC2)ccc1OCC(F)(F)F)c1cnccn1 the results were dFosB act-1 -8, Yeast superoxide 99, GRIN3A LBD mod 0 and UBC13 polyUb -4.
For Cc1cc(C(=O)N/N=C/c2ccc(-c3cccc([N+](=O)[O-])c3)o2)n[nH]1 the results were dFosB act-1 33*, Yeast superoxide 127, GRIN3A LBD mod 3, NALP1 yeast inh -6, UBC13 polyUb -6 and dFosB act-2 0.
Cc1ccc(S(=O)(=O)n2cc(-c3ccccc3)c3ccccc32)cc1 was read as dFosB act-1 -4, Yeast superoxide 109, GRIN3A LBD mod -1 and UBC13 polyUb -3.
`COc1ccc(N(CC(=O)NC2CCS(=O)(=O)C2)S(=O)(=O)c2ccc(Cl)c(Cl)c2)cc1` (configuration not stated) gave dFosB act-1 43*, GRIN3A LBD mod 2, UBC13 polyUb 2 and dFosB act-2 2.
`CCOc1ccc(-c2c(C(=O)N/N=C/c3ccc(C)s3)nnn2-c2nonc2N)cc1` gave dFosB act-1 58*, Yeast superoxide 111, GRIN3A LBD mod -2, NALP1 yeast inh 28, UBC13 polyUb -15 and dFosB act-2 3.
Screening CCOC(=O)c1cccnc1SCC(=O)N(CC)c1cccc(C)c1 returned dFosB act-1 -5, Yeast superoxide 103, GRIN3A LBD mod -2, NALP1 yeast inh -8 and UBC13 polyUb 10.
Screening Cc1ccc(S(=O)(=O)Nc2ccccc2-c2ccccc2)cc1 returned dFosB act-1 1, Yeast superoxide 102, GRIN3A LBD mod -4, NALP1 yeast inh -6 and UBC13 polyUb -12.
Screening Cc1ccccc1N1CCN(CCC(=O)Nc2ccc(F)cc2)CC1 returned dFosB act-1 -5, Yeast superoxide 114, GRIN3A LBD mod 0, NALP1 yeast inh 20 and UBC13 polyUb 2.
Screening O=[N+]([O-])c1cc(Cl)c2cccnc2c1O returned dFosB act-1 -3, Yeast superoxide 180, GRIN3A LBD mod 0, NALP1 yeast inh 2 and UBC13 polyUb -66.
Cc1ccc(/C=N/NC(=O)c2ccc(NC(=O)c3ccc(Cl)cc3)cc2)o1 was read as dFosB act-1 3, Yeast superoxide 108, GRIN3A LBD mod 7, NALP1 yeast inh 24 and UBC13 polyUb -10.

Bioassay records: PubChem, several laboratories
